esBAF inh = Bmi1 luciferase reporter increase in mESCs, primary screen, esBAF inhibitor project, mouse ES cells, Bmi1 luciferase knock-in, single point; 24 h; 100% = twice the neutral-well signal; reporter increase, % at 12.5 µM; 350,000 tested, 2% active; in the data active = activation above about 40%; inconclusive = no clear call, values can overlap the other calls;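 also: 0% = median of the plate's neutral control wells and 100% = double that signal; a rise in the Bmi1 reporter signal indicates esBAF inhibition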
MITF TRPM1 HTS = activators of MITF-driven TRPM1 promoter reporter, primary screen, cell-based, SK-MEL-5, luciferase, single point; AID 588334, 2011; 300,000 tested, 0.75% active; activation, % at 12.5 µM; SK-MEL-5 TRPM1-promoter luciferase, 24 h; % of positive control, neutral wells = 0;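 active = mean activation of at least 80% with every replicate also reaching 80%; inconclusive = mean reaches 80% but some replicate falls short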;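 also: 0% = neutral control wells and 100% = parthenolide positive control wells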
Rtt109 HAT inh = inhibitors of C. albicans Rtt109/Vps75 HAT, primary screen, biochemical, ThioGlo CoA-SH fluorescence, plate reader; purified Rtt109/Vps75, 4 h; inhibition, % at 34.9 µM; 330,000 tested, 0.16% active; Histone acetyltransferase RTT109 (Candida albicans (strain SC5314 / ATCC MYA-2876)), …;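 active = inhibition of at least 50% in every replicate; inconclusive = best replicate reaches 50% inhibition but some replicates fall short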
Target sequence (Q5AAJ8 whole entry, looked up): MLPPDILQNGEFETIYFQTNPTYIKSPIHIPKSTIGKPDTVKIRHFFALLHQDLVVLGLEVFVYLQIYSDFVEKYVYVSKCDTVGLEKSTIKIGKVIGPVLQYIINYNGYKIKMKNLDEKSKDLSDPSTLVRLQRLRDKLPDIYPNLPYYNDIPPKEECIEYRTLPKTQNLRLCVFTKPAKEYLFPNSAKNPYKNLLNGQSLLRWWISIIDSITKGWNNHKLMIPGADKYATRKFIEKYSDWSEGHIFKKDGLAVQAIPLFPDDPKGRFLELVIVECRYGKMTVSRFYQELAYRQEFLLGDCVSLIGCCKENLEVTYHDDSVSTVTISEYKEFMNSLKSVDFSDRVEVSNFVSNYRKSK
Wnt act = Wnt/beta-catenin pathway activators, primary screen, cell-based, plate reader, single point; Wnt/beta-catenin reporter cell assay, activator; 300,000 tested, 1.2% active; activation, % at 9.35 µM; in the data active = activation above about 30%, passing the limit was not always enough; inconclusive = no clear call, values can overlap the other calls;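 also: 0% = neutral control wells and 100% = positive control wells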
C2C12 statin = suppressors of statin myotoxicity in C2C12 myotubes, primary screen, cell-based, single point, plate reader; C2C12 myotubes + simvastatin, ATP luminescence, 48 h; scaled: DMSO 0, geranylgeraniol control 100; rescue of ATP level, % at 7.49 µM; 330,000 tested, 0.78% active; AID 602340, 2012;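 active = mean ATP rescue above about 67%, or every replicate alone reaching that limit, limit read from the data, passing the limit was not always enough; inconclusive = no clear call, values can overlap the other calls; inactive = mean under the limit and some replicate under it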;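 also: myotubes were challenged with 10 µM simvastatin during compound exposure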
Numbers without * were called inactive; u = inconclusive; x = no result shown. This is a sample that favours compounds with a hit; in the whole collection about 3.1% have one here.

SMILES	esBAF inh	MITF TRPM1 HTS	Rtt109 HAT inh	Wnt act	C2C12 statin
COc1ccccc1NC(=O)c1ccc2[nH]c(C)c(C)c2c1	66.4*	27.9	0.6	39.6*	-17.6
C[C@H](CO)N1C[C@H](C)[C@H](CN(C)S(=O)(=O)c2cn(C)cn2)Oc2ncc(C3=CCCC3)cc2C1=O	-4.3	x	x	x	-58.7
CC(C)NC(=O)Nc1ccc2c(c1)C(=O)N([C@H](C)CO)C[C@@H](C)[C@H](CN(C)S(=O)(=O)c1ccc(F)cc1)OCCCC[C@@H](C)O2	7.5	x	x	x	x
C[C@H](CO)N1C[C@H](C)[C@H](CN(C)Cc2ccc(Oc3ccccc3)cc2)Oc2c(NS(=O)(=O)c3cccs3)cccc2C1=O	-7.3	x	x	x	0.5
COc1ccc2c(C)c(Cl)c(=O)oc2c1	-5.0	2.3	-9.7	x	-1.4
CCOC(=O)c1cnc2c(-c3ccccc3)c(C)nn2c1N	29.1	x	16.4	13.9	0.2
Clc1ccccc1-c1ncc2ccccn12	x	2.8	1.6	35.9*	x
Cc1ccc(S(=O)(=O)Nc2cccc3c2O[C@H](CN(C)C(=O)Nc2ccc4c(c2)OCO4)[C@H](C)CN([C@H](C)CO)C3=O)cc1	72.2*	x	x	x	-17.1
COc1cc(OC)cc(-c2cc3cc(F)ccc3cn2)c1	68.7*	121.1*	5.0	39.0*	-57.9
CN1CCN(C(=O)C[C@@H]2CC[C@H](NC(=O)Cc3ccccn3)[C@@H](CO)O2)CC1	4.5	x	x	x	-13.6
COc1cc(NC(=O)CN(C)S(=O)(=O)c2cccs2)cc(OC)c1	6.1	4.7	15.2	-2.5	7.7
Cc1noc(C)c1NC(=O)N[C@@H]1C=C[C@@H](CC(=O)N2CCCCC2)O[C@@H]1CO	-1.6	x	x	x	-7.8
C=CCNc1nc(-c2ccc(OC)cc2OC)cs1	54.7*	77.9	-7.3	x	7.8
O=C(O)C[C@H]1CC[C@H](NC(=O)Nc2ccccc2)[C@H](CO)O1	0.6	x	x	x	0.8
CO[C@@H](CN(C)Cc1cc(F)ccc1F)[C@@H](C)CN(C(=O)Nc1ccc(F)cc1)[C@H](C)CO	0.7	x	x	x	-1.3
O=C(NC1CCCC1)C1CCN(C(=O)NCc2ccccc2)CC1	x	3.0	-10.1	-0.8	x
CC(=O)c1ccc(NC(=O)CCc2c(C)nc3ncnn3c2C)cc1	47.6*	17.4	-3.1	23.5	-4.0
C[C@H]1CN([C@@H](C)CO)S(=O)(=O)c2ccc(C#CCN(C)C)cc2O[C@H]1CN(C)Cc1ccncc1	-4.2	x	x	x	-2.0
CC1(C)CC(=O)C=C(c2ccc(-c3ccccc3)cc2)C1	73.6*	142.0*	-6.0	27.5	-17.9
Cc1[nH]nc(N=CC2=C(O)CC(C)(C)CC2=O)c1-c1ccccc1	44.7*	23.4	6.3	-3.6	-1.8
O=C(Nc1ccc2c(c1)CCC2)c1ccc(Br)o1	47.4*	31.7	1.6	41.9*	21.0
CCOc1ccc(NC(=O)c2ccc3snnc3c2)cc1	54.2*	x	-3.7	6.3	x
CC(=O)Nc1cc2c(cc1[N+](=O)[O-])-c1ccc(F)cc1C2	51.9*	1.2	-4.0	2.7	-9.5
C[C@@H]1CN([C@H](C)CO)S(=O)(=O)c2ccc(C#Cc3ccc(F)cc3)cc2O[C@H]1CN(C)S(=O)(=O)c1cn(C)cn1	12.8	x	x	x	3.1
CCN(CC)c1ccc2cc(-c3nnc(-c4ccccc4)o3)c(=O)oc2c1	46.1*	63.9	-5.1	x	-5.4
SMILES	esBAF inh	MITF TRPM1 HTS	Rtt109 HAT inh	Wnt act	C2C12 statin
C[C@H](CO)N1C[C@H](C)[C@@H](CN(C)CC2CCCC2)Oc2ncc(C#Cc3ccccn3)cc2C1=O	-2.4	x	x	x	28.0
COC(=O)C1=C(N)N(c2ccccc2C(F)(F)F)C2=C(C(=O)CCC2)C1c1ccc2c(c1)OCO2 (configuration not stated)	0.2	-9.1	-2.1	-3.7	93.5*
CCCNC(=O)c1ccccc1NC(=O)c1ccccc1N(C)S(C)(=O)=O	2.3	-7.6	-10.3	-2.0	103.1*
COC(=O)c1ccc(-c2cc3onc(-c4ccccc4)c3c(=O)n2C)cc1	38.8	38.5	-3.4	30.7*	1.8
CCCn1c(=O)c(C(=O)Nc2ccccc2N)c(O)c2ccccc21	43.0*	x	x	1.2	-3.8
Cc1cc(NC(=O)c2n[nH]c(=O)c3ccccc23)ccc1Br	x	x	x	21.4	x
C[C@H](CO)N1C[C@H](C)[C@@H](CN(C)CC2CC2)Oc2cc(C#CC(C)(C)O)ccc2S1(=O)=O	0.7	x	x	x	x
COc1cc(/C=N/NC(=O)c2ccoc2C)ccc1O	x	28.4	13.8	4.7	x
COc1ccc(NC(=S)c2ccccc2)cc1	61.3*	83.1*	-2.2	16.2	-12.5
O=C(COc1ccccc1Br)NC(=O)NC1CCCC1	39.3	140.8*	1.7	11.4	8.4
COc1ccccc1C(=O)Nc1sc2c(c1C(N)=O)CCCC2	29.0	28.7	-20.5	0.5	-31.2
COC(=O)c1c(-c2ccncc2)csc1NC(=O)c1ccoc1C	36.5	88.2*	-8.0	x	21.8
COc1ccc(C#Cc2ccc3c(c2)O[C@H](CN(C)C(=O)Nc2cccc(OC)c2)[C@H](C)CN([C@@H](C)CO)S3(=O)=O)cc1	13.5	x	x	x	72.9*
CSc1nsc(SCC(=O)NC2CCCCC2)n1	17.8	13.0	16.3	x	68.9*
COc1ccc(NC(=O)CS(=O)(=O)Cc2nc(-c3ccc(C)cc3)oc2C)cc1	x	-9.0	1.9	-4.6	x
O=[N+]([O-])c1cc(Cl)ccc1-c1nc(-c2ccccc2)no1	x	46.6	5.2	51.1*	x
C[C@@H]1CN([C@H](C)CO)C(=O)c2cc(NC(=O)C3CCCCC3)ccc2O[C@H]1CN(C)Cc1ccccc1	1.2	x	x	x	-10.4
COCCn1c(C)cc(C(=O)COC(=O)c2ccc(Br)o2)c1C	x	56.6	-5.0	3.9	x
CC(=O)N(C)C[C@H]1Oc2cc(C3=CCCCC3)ccc2S(=O)(=O)N([C@@H](C)CO)C[C@H]1C	x	x	x	x	-30.3
CO[C@H]1CN(C)C(=O)c2ccc(NS(C)(=O)=O)cc2OC[C@@H](C)N(CC2CCCCC2)C[C@@H]1C	4.8	x	x	x	8.7
C[C@@H]1CN([C@@H](C)CO)C(=O)c2cc(NC(=O)Cc3ccccc3)ccc2O[C@@H](C)CCCCO[C@@H]1CN(C)S(=O)(=O)c1ccc(F)cc1	4.2	x	x	x	101.0*
O=C(C[C@H]1C[C@H]2c3cc(NC(=O)C4CCC4)ccc3O[C@H]2[C@@H](CO)O1)NC1CCCCC1	-3.1	x	x	x	-5.3
CCCCN(C)CCNC(=O)c1nn(-c2ccc(OC)cc2)c(=O)c2c1c1ccccc1n2C	-0.3	-43.9	4.3	1.8	-0.4
Cc1nc(N2CCN(c3ccccc3)CC2)nc2c1C(=O)CCC2	3.6	17.2	2.2	x	-0.7
c1ccc(OCCOc2ncnc3sccc23)cc1	x	40.7	-12.5	41.5*	x

Screens (PubChem BioAssay)
